# Measured values as given in the supplement of paper PMC10849652.
# Targets with a hit are over-represented here; the source holds about 7,900 in all. About 0.6% of all pairs of compound and target were hits. Values without a mark were called inactive.
# Tests used:
# Test in all cases: log2 fold change, soluble protein after heating vs DMSO (PISA); higher = thermal stabilisation; K562 cells, 10 uM, 30 min; active = over 0.2 and 3.5 SD of the protein, either way, in both replicates (recomputed)
# dasatinib = compound: Cc1nc(Nc2ncc(C(=O)Nc3c(C)cccc3Cl)s2)cc(N2CCN(CCO)CC2)n1 [dasatinib]
# Outline: (§1)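 K562 cells at 2×10^6 cells/mL were treated for 30 min with 10 μM compound, and aliquots were heated for 3 min over 48°C-58°C before pooling. Extraction used PBS with 0.5% NP-40 at 4°C, and soluble protein was the supernatant after 21,000xg for 90 min, measured by TMTpro 16plex LC-MS/MS with channel sums equalised. Thermal stability values, relative to control samples and from duplicates, are log2 fold changes.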
# [1] = compound: Cn1cc(-c2ccc3c(c2)CCN3C(=O)Cc2cccc(C(F)(F)F)c2)c2c(N)ncnc21
# Outline: as §1
# [2] = compound: Cn1cc(-c2ccc3nnc(C(F)(F)c4ccc5ncccc5c4)n3n2)cn1
# Outline: as §1
# tipifarnib = compound: Cn1cncc1[C@@](N)(c1ccc(Cl)cc1)c1ccc2c(c1)c(-c1cccc(Cl)c1)cc(=O)n2C [tipifarnib]
# Outline: as §1
# bafetinib = compound: Cc1ccc(NC(=O)c2ccc(CN3CC[C@H](N(C)C)C3)c(C(F)(F)F)c2)cc1Nc1nccc(-c2cncnc2)n1 [bafetinib]
# Outline: as §1
# mubritinib = compound: FC(F)(F)c1ccc(/C=C/c2nc(COc3ccc(CCCCn4ccnn4)cc3)co2)cc1 [mubritinib]
# Outline: as §1
# [3] = compound: Cc1cccc(CC(=O)N2CCc3c2ccc(-c2cn(C)c4ncnc(N)c24)c3F)n1
# Outline: as §1
# nilotinib = compound: Cc1cn(-c2cc(NC(=O)c3ccc(C)c(Nc4nccc(-c5cccnc5)n4)c3)cc(C(F)(F)F)c2)cn1 [nilotinib]
# Outline: as §1
# [4] = compound: Cc1nc(Nc2n[nH]c3c2CN(C(=O)N[C@H](CN(C)C)c2ccccc2)C3(C)C)c2sccc2n1
# Outline: as §1
# [5] = compound: Cc1ncc(-c2ccnc(Nc3ccc(S(C)(=O)=O)cc3)n2)n1C(C)C
# Outline: as §1
# Chain of UniProt P41247 (P41247 whole entry, looked up): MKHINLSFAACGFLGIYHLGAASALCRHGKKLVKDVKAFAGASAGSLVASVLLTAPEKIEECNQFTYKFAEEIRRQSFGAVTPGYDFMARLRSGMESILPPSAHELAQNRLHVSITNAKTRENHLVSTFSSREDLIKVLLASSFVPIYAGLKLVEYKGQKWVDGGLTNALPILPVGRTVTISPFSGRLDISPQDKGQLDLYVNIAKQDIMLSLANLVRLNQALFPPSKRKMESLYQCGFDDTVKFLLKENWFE
# Chain of UniProt P28065 (P28065 whole entry, looked up): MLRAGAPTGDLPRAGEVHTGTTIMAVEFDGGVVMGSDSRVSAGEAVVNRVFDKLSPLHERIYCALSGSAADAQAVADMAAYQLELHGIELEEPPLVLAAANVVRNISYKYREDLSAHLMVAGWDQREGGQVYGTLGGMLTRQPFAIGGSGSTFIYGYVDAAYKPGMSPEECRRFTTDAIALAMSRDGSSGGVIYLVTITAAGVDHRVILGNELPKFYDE
# Chain of UniProt O60237 (O60237 whole entry, looked up): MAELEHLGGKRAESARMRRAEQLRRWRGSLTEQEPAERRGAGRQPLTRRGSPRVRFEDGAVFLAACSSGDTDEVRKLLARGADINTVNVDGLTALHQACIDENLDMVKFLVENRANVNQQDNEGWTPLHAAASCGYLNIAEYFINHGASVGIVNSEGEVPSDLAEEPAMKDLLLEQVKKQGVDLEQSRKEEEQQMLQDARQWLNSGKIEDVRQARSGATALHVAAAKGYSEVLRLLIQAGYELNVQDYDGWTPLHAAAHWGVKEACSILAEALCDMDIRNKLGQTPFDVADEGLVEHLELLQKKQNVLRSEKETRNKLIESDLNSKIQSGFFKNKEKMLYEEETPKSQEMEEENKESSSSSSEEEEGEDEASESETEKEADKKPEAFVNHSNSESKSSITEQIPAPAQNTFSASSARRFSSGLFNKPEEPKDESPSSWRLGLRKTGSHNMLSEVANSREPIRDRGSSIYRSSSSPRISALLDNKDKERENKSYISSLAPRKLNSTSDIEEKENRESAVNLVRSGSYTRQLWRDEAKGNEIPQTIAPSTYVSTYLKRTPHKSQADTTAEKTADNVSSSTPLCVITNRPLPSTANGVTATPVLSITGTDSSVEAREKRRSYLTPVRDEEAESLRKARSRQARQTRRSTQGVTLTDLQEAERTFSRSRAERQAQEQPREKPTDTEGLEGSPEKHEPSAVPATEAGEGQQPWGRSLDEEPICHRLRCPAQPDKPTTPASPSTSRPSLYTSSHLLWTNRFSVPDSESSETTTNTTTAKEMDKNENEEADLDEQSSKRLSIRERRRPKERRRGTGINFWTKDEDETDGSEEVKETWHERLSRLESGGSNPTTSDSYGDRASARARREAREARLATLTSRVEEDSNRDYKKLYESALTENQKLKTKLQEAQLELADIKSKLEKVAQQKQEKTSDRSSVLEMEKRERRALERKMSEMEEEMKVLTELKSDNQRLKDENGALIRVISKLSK
# Chain of UniProt O00329 (O00329 whole entry, looked up): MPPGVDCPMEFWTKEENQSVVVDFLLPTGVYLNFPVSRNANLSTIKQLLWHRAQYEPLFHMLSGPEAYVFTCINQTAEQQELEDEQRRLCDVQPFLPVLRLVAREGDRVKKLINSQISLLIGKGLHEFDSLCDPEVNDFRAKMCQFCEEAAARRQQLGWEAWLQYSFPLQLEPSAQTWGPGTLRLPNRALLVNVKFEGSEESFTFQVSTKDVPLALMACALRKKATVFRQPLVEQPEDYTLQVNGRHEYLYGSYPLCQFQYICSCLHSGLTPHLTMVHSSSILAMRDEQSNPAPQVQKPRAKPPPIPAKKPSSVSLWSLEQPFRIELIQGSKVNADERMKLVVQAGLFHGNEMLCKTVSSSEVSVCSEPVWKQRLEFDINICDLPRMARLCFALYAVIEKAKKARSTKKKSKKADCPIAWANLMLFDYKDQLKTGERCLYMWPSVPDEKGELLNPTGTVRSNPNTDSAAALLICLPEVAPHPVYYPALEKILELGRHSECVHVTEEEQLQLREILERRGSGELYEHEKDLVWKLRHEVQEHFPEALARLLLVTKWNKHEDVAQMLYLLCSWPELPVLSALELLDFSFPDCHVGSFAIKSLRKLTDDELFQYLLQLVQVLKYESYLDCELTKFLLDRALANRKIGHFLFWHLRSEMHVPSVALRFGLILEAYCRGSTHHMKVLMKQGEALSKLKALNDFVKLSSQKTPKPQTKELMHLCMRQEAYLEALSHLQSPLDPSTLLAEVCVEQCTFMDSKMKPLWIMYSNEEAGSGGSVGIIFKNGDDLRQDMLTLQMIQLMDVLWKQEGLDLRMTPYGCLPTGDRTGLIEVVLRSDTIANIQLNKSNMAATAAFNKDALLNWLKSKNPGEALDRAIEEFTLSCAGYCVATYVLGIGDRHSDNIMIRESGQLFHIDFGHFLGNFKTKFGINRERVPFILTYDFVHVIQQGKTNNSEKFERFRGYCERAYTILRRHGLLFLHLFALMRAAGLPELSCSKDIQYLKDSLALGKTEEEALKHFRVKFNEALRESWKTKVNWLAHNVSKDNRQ
# Chain of UniProt O94806 (O94806 whole entry, looked up): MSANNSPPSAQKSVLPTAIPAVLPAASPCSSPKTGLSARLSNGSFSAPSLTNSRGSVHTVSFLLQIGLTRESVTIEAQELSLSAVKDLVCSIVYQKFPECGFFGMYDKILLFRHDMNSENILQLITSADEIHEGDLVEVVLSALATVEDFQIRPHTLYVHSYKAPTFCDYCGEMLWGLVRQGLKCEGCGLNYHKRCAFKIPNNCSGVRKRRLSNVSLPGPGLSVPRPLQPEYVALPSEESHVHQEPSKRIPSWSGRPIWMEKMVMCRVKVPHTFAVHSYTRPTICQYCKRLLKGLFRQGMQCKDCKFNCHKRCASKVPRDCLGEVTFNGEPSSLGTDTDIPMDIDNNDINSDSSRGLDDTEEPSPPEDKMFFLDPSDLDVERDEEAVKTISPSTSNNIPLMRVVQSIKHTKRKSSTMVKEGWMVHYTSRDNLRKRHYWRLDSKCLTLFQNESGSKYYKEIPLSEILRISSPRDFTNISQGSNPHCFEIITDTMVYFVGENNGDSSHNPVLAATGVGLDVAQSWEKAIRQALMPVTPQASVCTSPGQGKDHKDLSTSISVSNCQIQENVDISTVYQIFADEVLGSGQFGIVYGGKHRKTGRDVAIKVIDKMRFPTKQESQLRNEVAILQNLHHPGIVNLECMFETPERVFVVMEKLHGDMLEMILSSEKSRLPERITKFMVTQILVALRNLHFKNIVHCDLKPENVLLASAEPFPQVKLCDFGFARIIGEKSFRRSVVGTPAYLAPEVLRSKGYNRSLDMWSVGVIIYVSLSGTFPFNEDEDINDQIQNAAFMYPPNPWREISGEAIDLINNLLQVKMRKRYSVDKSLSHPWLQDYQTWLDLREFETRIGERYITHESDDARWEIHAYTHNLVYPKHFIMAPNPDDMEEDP
# Chain of UniProt Q2TAL8 (Q2TAL8 whole entry, looked up): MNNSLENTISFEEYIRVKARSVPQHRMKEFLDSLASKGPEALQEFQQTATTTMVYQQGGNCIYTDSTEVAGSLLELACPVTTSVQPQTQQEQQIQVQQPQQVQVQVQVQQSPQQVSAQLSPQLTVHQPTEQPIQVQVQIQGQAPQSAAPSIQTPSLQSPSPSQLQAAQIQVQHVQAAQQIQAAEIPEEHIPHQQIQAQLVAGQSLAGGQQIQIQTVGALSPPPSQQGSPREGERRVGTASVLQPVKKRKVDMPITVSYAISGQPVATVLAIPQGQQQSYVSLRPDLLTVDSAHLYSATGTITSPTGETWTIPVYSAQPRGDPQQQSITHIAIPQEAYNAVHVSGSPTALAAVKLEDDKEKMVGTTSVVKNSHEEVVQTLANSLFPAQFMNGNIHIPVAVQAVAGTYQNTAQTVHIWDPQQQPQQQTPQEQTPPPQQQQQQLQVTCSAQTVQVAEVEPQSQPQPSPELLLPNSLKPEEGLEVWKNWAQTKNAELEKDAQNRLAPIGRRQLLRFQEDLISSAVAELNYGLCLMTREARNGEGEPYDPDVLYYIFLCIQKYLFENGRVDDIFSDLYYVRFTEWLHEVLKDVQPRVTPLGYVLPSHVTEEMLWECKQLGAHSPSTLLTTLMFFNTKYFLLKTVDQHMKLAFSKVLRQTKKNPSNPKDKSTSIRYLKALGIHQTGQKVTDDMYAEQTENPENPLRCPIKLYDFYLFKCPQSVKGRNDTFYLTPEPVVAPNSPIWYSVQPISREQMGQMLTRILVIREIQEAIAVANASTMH
# Chain of UniProt Q13362 (Q13362 whole entry, looked up): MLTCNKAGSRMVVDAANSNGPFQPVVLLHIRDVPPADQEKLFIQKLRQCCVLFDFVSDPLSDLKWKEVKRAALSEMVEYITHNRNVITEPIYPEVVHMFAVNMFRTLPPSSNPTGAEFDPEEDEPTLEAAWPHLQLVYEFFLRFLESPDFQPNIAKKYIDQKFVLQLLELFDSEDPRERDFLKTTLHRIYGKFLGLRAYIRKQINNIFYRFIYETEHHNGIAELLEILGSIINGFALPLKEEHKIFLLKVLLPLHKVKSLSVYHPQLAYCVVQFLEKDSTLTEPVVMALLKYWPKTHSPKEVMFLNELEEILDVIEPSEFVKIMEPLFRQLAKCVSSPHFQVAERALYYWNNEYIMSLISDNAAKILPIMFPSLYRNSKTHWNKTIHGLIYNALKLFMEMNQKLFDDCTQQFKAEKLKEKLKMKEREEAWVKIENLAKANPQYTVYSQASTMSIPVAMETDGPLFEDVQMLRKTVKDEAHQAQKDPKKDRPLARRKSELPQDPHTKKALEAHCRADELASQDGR
# Chain of UniProt Q6EEV4 (Q6EEV4 whole entry, looked up): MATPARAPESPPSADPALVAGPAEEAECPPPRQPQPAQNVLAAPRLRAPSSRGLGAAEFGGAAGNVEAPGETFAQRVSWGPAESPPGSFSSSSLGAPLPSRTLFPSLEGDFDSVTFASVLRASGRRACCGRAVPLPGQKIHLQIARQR
Target,log2 fold change (dasatinib),log2 fold change [1],log2 fold change [2],log2 fold change (tipifarnib),log2 fold change (bafetinib),log2 fold change (mubritinib),log2 fold change [3],log2 fold change (nilotinib),log2 fold change [4],log2 fold change [5]
PSMA3 (UniProt H0YJ03),0.133,0.036,-0.017,0.02,,,,,,
PIK3CD (UniProt O00329),,-0.228,0.074,0.031,0.033,,,,,
PPP2R5C isoform 2 (UniProt Q13362),,,0.037,,0.046,-0.057,,,,
PUM1 (UniProt Q14671),-0.207,0.229,,,,,-0.202,,,
PSMC3 (UniProt E9PLG2),0.258,,,,0.147,0.059,,,,
PPP1R12B isoform 6 (UniProt O60237),,,,,-0.024,,,-0.004,-0.191,0.007
PCNX1 (UniProt Q96RV3),,,,0.305,-0.112,-0.019,,0.007,0.009,0
QRICH1 (UniProt Q2TAL8),-0.206,0.043,0.108,-0.159,0.042,-0.01,,-0.093,-0.118,0.078
PSMB9 (UniProt P28065),,0.054,,0.03,-0.22,,-0.122,,,
PDE4DIP (UniProt E9PS60),,-0.007,,,,,,,,
PCBP2 (UniProt F8VZX2),-0.144,-0.022,-0.196,,0.029,-0.153,,0.029,-0.112,0.049
PSMC1 (UniProt G3V4X1),,0.066,,0.479,,,-0.579,-0.195,0.042,-0.046
POLR2M (UniProt Q6EEV4),-0.003,0.135,,-0.095,-0.215,0.035,,0.107,-0.016,-0.022
POLB (UniProt P06746),-0.04,0.143,-0.133,0.043,,,-0.081,-0.103,-0.134,0.009
PNPLA4 (UniProt P41247),-0.165,0.156,0.078,-0.039,-0.339,0.826 (active),,0.128,-0.019,-0.001
PRKD3 (UniProt O94806),-0.258,-0.079,0.006,,-0.011,-0.062,-0.231,,,
PDIK1L (UniProt Q8N165),-0.081,0.05,0.13,-0.152,0.166,0.034,,-0.026,0.578 (active),-0.037
